# Measured values from article PMC7862700, “An all-to-all approach to the identification of sequence-specific readers for epigenetic DNA modifications on cytosine”.
# Key:
# Assay in all cases: DAPPL (digital affinity profiling via proximity ligation, sequencing); 10 mM Tris-HCl pH 7.5, 50 mM NaCl, 1 mM DTT, 4% glycerol, room temperature, 30 min; GST-TFs on glutathione beads, 16-mer random dsDNA library, 0.1% formaldehyde crosslink after washing; high values mean tight binding
# FEV = target: T1, FEV (Homo sapiens, UniProt Q99581 1-238); details: protein: recombinant; tags: N-terminal GST; dsDNA, one strand shown
# T1 sequence: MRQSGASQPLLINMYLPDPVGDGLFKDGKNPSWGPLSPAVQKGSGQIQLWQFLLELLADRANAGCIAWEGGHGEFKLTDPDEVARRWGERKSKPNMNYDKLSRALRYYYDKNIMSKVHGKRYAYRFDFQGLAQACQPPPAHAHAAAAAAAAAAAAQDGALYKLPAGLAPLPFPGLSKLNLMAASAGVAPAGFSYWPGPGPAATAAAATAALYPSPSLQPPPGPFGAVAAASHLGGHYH
# Outline: (§1)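 After expression in yeast as GST fusions, human transcription factors were bound to glutathione beads, DNA-barcoded and mixed with a tag-only sample. The pools were incubated with 200 nmole of a 16-mer random double-stranded DNA library in Tris/NaCl/DTT/glycerol buffer (30 min, room temperature), washed and crosslinked with 0.1% formaldehyde. Proximity ligation with BsaI/T4 ligase ran for 1 h at 37 °C, before PCR amplification and sequencing on an Illumina NextSeq500. Binding signal is a hexamer's read frequency for a factor divided by its frequency for the tag-only sample.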
# ETV5 = ETV5 (Homo sapiens, UniProt P41161 1-510); details: protein: recombinant; tags: N-terminal GST; dsDNA, one strand shown
# ETV5, sequence (P41161 whole entry): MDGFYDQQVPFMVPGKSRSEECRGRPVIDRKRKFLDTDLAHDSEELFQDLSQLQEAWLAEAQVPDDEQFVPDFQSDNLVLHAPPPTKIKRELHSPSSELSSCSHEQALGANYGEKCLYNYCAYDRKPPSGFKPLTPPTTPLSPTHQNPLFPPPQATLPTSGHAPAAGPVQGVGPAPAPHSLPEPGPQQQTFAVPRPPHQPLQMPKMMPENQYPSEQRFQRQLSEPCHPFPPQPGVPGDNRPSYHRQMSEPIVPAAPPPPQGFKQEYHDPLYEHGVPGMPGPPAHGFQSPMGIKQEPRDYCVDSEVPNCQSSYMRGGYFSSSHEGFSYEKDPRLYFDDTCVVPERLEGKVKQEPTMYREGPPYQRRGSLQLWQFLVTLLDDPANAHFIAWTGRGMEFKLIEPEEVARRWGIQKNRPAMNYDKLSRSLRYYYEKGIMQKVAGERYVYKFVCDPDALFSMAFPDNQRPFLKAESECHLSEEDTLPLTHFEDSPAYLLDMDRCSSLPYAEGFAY
# Outline: as §1
# HSF1 = HSF1 (Homo sapiens, UniProt Q00613 1-529); details: protein: recombinant; tags: N-terminal GST; chain copies: 3; dsDNA, one strand shown
# HSF1, sequence (Q00613 whole entry): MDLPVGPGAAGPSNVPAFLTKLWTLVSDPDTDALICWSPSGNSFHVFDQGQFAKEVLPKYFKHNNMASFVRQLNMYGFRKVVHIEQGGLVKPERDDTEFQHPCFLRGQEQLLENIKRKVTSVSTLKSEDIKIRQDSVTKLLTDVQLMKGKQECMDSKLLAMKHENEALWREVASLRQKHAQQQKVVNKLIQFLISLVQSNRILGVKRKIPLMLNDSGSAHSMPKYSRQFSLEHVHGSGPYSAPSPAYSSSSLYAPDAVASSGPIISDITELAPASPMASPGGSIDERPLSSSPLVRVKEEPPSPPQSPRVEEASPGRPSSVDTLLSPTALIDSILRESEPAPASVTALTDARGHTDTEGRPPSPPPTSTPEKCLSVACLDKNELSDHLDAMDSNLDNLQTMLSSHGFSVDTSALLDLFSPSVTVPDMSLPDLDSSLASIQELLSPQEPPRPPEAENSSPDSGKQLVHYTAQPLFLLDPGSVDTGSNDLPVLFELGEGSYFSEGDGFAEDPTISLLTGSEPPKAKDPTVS
# Outline: as §1
# SPIC = target: T2, SPIC (Homo sapiens, UniProt Q8N5J4 1-248); details: protein: recombinant; tags: N-terminal GST; dsDNA, one strand shown
# T2 sequence: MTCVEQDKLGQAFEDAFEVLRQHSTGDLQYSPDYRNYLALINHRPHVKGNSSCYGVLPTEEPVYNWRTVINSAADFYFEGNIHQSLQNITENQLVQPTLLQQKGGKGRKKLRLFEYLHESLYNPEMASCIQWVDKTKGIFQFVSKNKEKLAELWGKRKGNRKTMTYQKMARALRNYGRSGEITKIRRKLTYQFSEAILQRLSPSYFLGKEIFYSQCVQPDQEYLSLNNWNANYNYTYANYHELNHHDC
# Outline: as §1
# ELF4 = ELF4 (Homo sapiens, UniProt Q99607 1-663); details: protein: recombinant; tags: N-terminal GST; dsDNA, one strand shown
# ELF4, sequence (Q99607 whole entry): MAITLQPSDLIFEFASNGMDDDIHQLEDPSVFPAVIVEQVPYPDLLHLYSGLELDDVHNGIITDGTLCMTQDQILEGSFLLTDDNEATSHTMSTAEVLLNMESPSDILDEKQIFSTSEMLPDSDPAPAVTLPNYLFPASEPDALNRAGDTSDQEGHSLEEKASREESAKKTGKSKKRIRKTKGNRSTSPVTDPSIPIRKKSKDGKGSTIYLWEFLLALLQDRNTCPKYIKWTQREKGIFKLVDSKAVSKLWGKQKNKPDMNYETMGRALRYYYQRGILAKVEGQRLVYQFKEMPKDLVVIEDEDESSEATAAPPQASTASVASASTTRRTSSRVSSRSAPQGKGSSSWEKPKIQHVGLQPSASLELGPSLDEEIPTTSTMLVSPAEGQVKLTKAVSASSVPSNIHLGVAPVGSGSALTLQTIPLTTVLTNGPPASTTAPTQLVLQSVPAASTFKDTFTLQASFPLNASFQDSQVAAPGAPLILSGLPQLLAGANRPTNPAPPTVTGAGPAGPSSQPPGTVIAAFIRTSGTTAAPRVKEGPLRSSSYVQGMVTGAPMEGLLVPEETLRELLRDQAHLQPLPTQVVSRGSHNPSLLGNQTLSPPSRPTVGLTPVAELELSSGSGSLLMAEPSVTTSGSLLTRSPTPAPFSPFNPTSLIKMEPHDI
# Outline: as §1
# ELK4 = target: T3, ELK4 (Homo sapiens, UniProt P28324-2 1-405); details: protein: recombinant; tags: N-terminal GST; dsDNA, one strand shown
# T3 sequence: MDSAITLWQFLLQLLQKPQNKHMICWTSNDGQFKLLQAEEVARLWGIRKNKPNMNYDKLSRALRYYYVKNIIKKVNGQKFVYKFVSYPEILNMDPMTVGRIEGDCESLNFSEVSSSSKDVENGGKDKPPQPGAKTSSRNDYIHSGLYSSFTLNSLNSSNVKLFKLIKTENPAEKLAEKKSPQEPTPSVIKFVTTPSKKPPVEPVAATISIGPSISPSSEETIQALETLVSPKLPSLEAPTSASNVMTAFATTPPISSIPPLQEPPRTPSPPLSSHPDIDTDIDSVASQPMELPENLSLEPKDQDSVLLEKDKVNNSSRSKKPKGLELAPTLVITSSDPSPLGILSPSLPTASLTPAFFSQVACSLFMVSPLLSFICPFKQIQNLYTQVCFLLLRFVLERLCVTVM
# Outline: as §1
# ETV2 = target: T4, ETV2 (Homo sapiens, UniProt O00321 1-342); details: protein: recombinant; tags: N-terminal GST; dsDNA, one strand shown
# T4 sequence: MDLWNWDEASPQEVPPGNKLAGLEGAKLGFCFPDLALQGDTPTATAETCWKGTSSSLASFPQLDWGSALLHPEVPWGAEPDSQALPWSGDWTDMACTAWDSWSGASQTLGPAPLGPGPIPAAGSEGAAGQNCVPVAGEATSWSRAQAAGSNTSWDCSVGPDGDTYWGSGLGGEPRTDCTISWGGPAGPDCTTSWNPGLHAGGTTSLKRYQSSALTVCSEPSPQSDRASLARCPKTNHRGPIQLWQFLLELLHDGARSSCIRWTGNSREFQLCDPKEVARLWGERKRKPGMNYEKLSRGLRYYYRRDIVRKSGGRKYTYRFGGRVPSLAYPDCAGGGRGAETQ
# Outline: as §1
# ELF3 = target: T5, ELF3 (Homo sapiens, UniProt P78545 1-371); details: protein: recombinant; tags: N-terminal GST; dsDNA, one strand shown
# T5 sequence: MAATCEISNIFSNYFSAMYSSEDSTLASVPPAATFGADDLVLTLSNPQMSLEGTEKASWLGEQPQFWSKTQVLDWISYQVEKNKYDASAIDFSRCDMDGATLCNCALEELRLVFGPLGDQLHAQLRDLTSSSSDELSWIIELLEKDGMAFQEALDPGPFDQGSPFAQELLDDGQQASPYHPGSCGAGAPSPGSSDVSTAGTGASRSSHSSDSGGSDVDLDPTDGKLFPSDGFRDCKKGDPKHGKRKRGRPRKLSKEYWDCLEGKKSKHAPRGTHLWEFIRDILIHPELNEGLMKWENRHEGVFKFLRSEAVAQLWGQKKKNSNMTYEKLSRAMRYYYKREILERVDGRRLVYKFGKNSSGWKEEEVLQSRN
# Outline: as §1
# CRX = CRX (Homo sapiens, UniProt O43186 1-299); details: protein: recombinant; tags: N-terminal GST; dsDNA, one strand shown
# CRX, sequence (O43186 whole entry): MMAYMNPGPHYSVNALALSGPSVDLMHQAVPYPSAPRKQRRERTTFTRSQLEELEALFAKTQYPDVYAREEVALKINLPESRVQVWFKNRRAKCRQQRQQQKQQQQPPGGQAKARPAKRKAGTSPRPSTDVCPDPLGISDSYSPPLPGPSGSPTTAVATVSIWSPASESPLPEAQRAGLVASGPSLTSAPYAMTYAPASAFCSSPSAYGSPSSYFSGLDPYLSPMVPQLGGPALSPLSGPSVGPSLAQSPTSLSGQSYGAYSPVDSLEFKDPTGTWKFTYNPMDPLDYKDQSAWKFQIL
# Outline: as §1
# ETV1 = ETV1 (Homo sapiens, UniProt P50549 1-477); details: protein: recombinant; tags: N-terminal GST; dsDNA, one strand shown
# ETV1, sequence (P50549 whole entry): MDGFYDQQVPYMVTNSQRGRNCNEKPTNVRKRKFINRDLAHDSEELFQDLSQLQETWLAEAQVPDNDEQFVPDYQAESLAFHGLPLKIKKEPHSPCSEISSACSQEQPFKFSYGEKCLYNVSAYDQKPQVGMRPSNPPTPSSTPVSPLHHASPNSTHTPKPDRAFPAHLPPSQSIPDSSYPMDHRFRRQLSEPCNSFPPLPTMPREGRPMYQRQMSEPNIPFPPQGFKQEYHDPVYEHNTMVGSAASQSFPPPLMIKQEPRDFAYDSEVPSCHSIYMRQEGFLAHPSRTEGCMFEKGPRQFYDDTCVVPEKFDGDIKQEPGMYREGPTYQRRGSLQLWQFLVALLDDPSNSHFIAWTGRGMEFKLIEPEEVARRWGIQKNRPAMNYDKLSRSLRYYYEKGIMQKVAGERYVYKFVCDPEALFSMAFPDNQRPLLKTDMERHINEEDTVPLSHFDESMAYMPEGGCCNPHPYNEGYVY
# Outline: as §1
# ERF = target: T6, ERF (Homo sapiens, UniProt P50548 1-548); details: protein: recombinant; tags: N-terminal GST; dsDNA, one strand shown
# T6 sequence: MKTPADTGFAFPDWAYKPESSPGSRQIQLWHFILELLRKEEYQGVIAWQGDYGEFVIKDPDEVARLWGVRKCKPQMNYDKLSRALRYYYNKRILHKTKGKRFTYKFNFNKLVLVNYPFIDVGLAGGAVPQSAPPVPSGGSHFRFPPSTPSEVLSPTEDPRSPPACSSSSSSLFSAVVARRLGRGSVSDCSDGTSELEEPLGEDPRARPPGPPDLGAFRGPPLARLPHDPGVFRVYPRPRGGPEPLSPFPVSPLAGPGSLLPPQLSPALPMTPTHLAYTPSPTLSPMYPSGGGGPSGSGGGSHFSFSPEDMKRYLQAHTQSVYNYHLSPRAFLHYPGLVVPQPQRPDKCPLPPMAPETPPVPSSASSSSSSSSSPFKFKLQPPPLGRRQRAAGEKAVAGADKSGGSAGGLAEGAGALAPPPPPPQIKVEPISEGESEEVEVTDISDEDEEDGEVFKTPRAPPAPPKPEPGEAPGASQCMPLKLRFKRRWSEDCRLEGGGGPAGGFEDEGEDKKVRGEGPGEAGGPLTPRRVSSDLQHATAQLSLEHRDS
# Outline: as §1
# ETV3L = target: T7, ETV3L (Homo sapiens, UniProt Q6ZN32 1-361); details: protein: recombinant; tags: N-terminal GST; dsDNA, one strand shown
# T7 sequence: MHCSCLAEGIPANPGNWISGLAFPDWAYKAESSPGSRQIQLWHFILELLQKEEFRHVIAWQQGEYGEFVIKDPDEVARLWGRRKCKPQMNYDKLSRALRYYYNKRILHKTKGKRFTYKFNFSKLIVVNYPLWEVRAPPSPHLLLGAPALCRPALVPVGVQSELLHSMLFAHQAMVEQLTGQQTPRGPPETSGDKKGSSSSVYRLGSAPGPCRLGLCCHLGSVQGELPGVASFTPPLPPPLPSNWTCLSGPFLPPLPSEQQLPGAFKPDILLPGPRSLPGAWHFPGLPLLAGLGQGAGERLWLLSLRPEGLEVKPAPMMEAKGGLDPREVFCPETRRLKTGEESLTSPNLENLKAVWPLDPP
# Outline: as §1
# ETS2 = target: T8, ETS2 (Homo sapiens, UniProt P15036 1-469); details: protein: recombinant; tags: N-terminal GST; dsDNA, one strand shown
# T8 sequence: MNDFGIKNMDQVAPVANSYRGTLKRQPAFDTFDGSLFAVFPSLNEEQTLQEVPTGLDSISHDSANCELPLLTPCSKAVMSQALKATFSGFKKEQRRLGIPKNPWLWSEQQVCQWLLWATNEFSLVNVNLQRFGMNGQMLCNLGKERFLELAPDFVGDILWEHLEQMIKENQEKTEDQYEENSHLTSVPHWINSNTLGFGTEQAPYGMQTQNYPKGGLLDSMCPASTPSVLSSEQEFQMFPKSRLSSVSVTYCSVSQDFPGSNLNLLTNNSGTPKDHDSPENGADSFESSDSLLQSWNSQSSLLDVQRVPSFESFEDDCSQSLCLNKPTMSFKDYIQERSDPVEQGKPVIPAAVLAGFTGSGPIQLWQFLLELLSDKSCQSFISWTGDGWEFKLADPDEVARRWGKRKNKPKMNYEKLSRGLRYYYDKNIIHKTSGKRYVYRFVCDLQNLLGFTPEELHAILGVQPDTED
# Outline: as §1
# SPDEF = target: T9, SPDEF (Homo sapiens, UniProt O95238 1-335); details: protein: recombinant; tags: N-terminal GST; dsDNA, one strand shown
# T9 sequence: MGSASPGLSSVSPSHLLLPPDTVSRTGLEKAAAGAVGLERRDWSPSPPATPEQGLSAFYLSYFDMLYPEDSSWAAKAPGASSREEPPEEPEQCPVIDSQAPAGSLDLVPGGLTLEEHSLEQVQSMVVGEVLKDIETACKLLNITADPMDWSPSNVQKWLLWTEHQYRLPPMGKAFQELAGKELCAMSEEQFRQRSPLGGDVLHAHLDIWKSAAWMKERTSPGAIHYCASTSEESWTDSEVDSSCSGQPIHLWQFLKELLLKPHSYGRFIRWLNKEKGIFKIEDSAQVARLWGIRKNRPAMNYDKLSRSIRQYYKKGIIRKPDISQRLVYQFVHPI
# Outline: as §1
# ETV7 = target: T10, ETV7 (Homo sapiens, UniProt Q9Y603 1-341); details: protein: recombinant; tags: N-terminal GST; dsDNA, one strand shown
# T10 sequence: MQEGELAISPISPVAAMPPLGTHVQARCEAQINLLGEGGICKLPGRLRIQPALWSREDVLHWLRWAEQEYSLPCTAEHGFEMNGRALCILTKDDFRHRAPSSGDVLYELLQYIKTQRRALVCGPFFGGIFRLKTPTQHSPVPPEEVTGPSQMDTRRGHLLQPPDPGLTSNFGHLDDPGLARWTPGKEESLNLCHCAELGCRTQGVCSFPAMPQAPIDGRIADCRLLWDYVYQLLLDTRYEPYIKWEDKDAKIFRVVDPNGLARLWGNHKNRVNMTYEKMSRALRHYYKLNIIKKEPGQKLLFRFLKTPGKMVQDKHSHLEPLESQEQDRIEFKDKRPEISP
# Outline: as §1
# ELF5 = target: T11, ELF5 (Homo sapiens, UniProt Q9UKW6-2 1-255); details: protein: recombinant; tags: N-terminal GST; dsDNA, one strand shown
# T11 sequence: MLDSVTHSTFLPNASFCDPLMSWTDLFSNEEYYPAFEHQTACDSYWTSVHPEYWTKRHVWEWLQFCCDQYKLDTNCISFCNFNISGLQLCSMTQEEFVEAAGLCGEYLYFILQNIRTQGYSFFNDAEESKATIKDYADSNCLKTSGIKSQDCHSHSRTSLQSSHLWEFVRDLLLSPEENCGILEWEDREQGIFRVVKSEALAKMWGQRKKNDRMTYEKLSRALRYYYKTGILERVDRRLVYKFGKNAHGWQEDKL
# Outline: as §1
# ETV3 = target: T12, ETV3 (Homo sapiens, UniProt P41162-2 1-143); details: protein: recombinant; tags: N-terminal GST; dsDNA, one strand shown
# T12 sequence: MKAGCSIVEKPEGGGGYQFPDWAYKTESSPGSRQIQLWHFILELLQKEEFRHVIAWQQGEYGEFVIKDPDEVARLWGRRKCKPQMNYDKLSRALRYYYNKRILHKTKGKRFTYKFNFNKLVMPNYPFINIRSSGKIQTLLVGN
# Outline: as §1
# ETV6 = ETV6 (Homo sapiens, UniProt P41212 1-452); details: protein: recombinant; tags: N-terminal GST; dsDNA, one strand shown
# ETV6, sequence (P41212 whole entry): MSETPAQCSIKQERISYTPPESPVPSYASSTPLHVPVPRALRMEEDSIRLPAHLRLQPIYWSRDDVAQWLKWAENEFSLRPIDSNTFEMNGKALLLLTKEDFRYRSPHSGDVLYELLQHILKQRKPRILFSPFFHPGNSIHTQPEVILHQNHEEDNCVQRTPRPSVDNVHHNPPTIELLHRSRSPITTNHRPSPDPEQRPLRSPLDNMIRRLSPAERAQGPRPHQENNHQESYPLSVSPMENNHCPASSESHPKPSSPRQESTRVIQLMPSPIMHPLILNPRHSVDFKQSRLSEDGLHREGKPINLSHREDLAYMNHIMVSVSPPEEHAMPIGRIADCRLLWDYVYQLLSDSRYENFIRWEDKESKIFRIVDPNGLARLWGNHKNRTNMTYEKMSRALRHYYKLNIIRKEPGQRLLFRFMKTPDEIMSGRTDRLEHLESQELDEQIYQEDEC
# Outline: as §1
sequence,measurement,setting,value
CCTTGC,binding signal,FEV,"1.27 fold enrichment (6-mer frequency, TF over GST control)"
same,binding signal,ETV5,"1.17 fold enrichment (6-mer frequency, TF over GST control)"
same,binding signal,HSF1,"1.04 fold enrichment (6-mer frequency, TF over GST control)"
same,binding signal,SPIC,"1.45 fold enrichment (6-mer frequency, TF over GST control)"
same,binding signal,ELF4,"1.27 fold enrichment (6-mer frequency, TF over GST control)"
same,binding signal,ELK4,"1.2 fold enrichment (6-mer frequency, TF over GST control)"
same,binding signal,ETV2,"1.44 fold enrichment (6-mer frequency, TF over GST control)"
same,binding signal,ELF3,"1.49 fold enrichment (6-mer frequency, TF over GST control)"
same,binding signal,CRX,"1.02 fold enrichment (6-mer frequency, TF over GST control)"
same,binding signal,ETV1,"1.33 fold enrichment (6-mer frequency, TF over GST control)"
same,binding signal,ERF,"1.43 fold enrichment (6-mer frequency, TF over GST control)"
same,binding signal,ETV3L,"1.42 fold enrichment (6-mer frequency, TF over GST control)"
same,binding signal,ETS2,"1.22 fold enrichment (6-mer frequency, TF over GST control)"
same,binding signal,SPDEF,"1.34 fold enrichment (6-mer frequency, TF over GST control)"
same,binding signal,ETV7,"1.41 fold enrichment (6-mer frequency, TF over GST control)"
same,binding signal,ELF5,"1.28 fold enrichment (6-mer frequency, TF over GST control)"
same,binding signal,ETV3,"1.35 fold enrichment (6-mer frequency, TF over GST control)"
same,binding signal,ETV6,"1.21 fold enrichment (6-mer frequency, TF over GST control)"
